Of roughly 7,900 targets only a part is listed; those with a hit were picked by preference. About 0.6% of all pairs of compound and target were hits. Unmarked numbers belong to inactive results.
Experiments:
Test in all cases: log2 fold change, soluble protein after heating vs DMSO (PISA); higher = thermal stabilisation; K562 cells, 10 uM, 30 min; active = over 0.2 and 3.5 SD of the protein, either way, in both replicates (recomputed)
[1] = target: ZEB2 (UniProt O60315)
In short: (§1)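 Quantification of soluble protein used TMTpro 16plex LC-MS/MS, with channel sums equalised. Samples were the supernatant after 21,000xg for 90 min of pooled aliquots from K562 cells (2×10^6 cells/mL) treated with 10 μM compound for 30 min, heated for 3 min over 48°C-58°C, and extracted in PBS with 0.5% NP-40 at 4°C. Values, from duplicates, describe thermal stability against control samples on a log2 fold-change scale.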

[2] = target: ZER1 (UniProt Q7Z7L7)
In short: as §1

[3] = target: ZFAND5 (UniProt O76080)
In short: as §1

[4] = target: ZFAND6 (UniProt Q6FIF0)
In short: as §1

[5] = target: ZFP91 (UniProt Q96JP5)
In short: as §1

[6] = target: ZFPL1 (UniProt O95159)
In short: as §1

[7] = target: ZMAT2 (UniProt Q96NC0)
In short: as §1

[8] = target: ZMYM1 (UniProt Q5SVZ6)
In short: as §1

[9] = target: ZMYM3 (UniProt Q14202)
In short: as §1

[10] = target: ZNF143 (UniProt P52747)
In short: as §1

[11] = target: ZNF217 (UniProt O75362)
In short: as §1

[12] = target: ZNF239 (UniProt Q16600)
In short: as §1

[13] = target: ZNF277 (UniProt Q9NRM2)
In short: as §1

[14] = target: ZNF512 (UniProt Q96ME7)
In short: as §1

[15] = target: ZNF579 (UniProt Q8NAF0)
In short: as §1

[16] = target: ZNF609 (UniProt O15014)
In short: as §1

[17] = target: ZNF622 (UniProt Q969S3)
In short: as §1

[18] = target: ZRANB2 (UniProt O95218)
In short: as §1

[19] = target: ZNF511 isoform 1 (UniProt Q8NB15)
In short: as §1

[20] = target: ZNF580 (UniProt Q9UK33)
In short: as §1

Chain of ZNF217 (O75362 whole entry, looked up): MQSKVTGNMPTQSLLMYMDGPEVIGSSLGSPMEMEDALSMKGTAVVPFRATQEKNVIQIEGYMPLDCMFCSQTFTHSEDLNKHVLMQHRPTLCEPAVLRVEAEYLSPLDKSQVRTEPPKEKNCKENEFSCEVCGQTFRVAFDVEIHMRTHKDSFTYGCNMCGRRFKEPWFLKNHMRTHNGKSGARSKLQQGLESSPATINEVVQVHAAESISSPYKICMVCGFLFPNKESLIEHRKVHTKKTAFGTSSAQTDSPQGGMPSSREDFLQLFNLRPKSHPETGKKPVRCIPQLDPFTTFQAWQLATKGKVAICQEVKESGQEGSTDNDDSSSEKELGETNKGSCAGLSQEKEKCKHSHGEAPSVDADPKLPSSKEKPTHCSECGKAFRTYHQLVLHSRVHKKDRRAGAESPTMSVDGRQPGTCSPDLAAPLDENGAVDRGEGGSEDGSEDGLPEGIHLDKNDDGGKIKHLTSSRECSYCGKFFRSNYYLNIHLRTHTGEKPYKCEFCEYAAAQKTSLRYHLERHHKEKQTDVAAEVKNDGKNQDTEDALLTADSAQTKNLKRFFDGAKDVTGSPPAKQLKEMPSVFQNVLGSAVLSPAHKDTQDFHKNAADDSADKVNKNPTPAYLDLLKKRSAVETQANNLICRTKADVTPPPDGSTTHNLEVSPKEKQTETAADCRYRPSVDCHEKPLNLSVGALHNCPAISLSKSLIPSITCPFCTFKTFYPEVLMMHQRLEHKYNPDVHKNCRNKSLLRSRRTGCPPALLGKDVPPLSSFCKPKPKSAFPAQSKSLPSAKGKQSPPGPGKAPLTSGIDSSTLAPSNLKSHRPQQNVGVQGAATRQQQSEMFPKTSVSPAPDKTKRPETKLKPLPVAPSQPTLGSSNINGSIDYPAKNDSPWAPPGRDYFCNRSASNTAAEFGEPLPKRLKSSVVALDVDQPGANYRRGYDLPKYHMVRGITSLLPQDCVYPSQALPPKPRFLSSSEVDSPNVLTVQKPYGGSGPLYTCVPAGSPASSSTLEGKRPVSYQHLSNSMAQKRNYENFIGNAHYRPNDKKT
Chain of ZRANB2 (O95218 whole entry, looked up): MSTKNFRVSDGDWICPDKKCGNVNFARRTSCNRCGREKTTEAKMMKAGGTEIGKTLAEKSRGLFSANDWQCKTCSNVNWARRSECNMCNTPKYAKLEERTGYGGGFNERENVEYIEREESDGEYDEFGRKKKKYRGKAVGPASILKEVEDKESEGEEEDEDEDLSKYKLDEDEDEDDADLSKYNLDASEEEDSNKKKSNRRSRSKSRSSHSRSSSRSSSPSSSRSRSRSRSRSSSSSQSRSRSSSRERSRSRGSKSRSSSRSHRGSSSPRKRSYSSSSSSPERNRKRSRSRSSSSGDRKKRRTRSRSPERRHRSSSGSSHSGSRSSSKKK
Chain of ZER1 (Q7Z7L7 whole entry, looked up): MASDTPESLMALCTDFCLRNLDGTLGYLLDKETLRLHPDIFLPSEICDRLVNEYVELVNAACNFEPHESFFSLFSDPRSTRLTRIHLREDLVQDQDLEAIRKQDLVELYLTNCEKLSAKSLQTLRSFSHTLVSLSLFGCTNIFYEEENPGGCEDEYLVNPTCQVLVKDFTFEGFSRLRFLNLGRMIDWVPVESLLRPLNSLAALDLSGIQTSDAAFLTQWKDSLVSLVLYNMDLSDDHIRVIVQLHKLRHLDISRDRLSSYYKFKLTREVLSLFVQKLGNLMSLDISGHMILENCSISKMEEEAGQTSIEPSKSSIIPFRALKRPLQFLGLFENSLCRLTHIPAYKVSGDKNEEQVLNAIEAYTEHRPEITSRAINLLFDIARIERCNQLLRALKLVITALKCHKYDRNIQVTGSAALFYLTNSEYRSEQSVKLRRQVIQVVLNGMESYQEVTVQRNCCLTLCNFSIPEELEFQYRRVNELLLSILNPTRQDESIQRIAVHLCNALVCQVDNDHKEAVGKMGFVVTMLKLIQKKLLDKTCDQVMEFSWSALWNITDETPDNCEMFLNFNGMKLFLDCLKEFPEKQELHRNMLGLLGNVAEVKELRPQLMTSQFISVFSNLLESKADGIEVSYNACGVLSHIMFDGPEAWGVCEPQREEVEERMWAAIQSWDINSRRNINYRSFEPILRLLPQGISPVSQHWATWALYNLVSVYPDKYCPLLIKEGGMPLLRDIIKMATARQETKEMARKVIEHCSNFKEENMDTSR
Chain of ZNF511 isoform 1 (Q8NB15 whole entry, looked up, canonical isoform): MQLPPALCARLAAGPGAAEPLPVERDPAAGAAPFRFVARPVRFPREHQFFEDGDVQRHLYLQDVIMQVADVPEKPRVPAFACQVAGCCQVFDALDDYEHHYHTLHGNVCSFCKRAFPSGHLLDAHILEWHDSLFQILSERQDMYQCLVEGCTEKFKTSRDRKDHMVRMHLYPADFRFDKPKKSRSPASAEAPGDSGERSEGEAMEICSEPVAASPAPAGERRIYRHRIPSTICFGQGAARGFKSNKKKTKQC
Chain of ZFAND5 (O76080 whole entry, looked up): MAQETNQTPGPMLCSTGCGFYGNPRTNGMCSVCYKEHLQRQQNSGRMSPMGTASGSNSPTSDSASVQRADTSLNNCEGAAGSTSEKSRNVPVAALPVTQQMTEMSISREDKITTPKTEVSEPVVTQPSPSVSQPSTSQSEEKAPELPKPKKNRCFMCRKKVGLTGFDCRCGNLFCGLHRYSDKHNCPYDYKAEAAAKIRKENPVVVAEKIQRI
Chain of ZMAT2 (Q96NC0 whole entry, looked up): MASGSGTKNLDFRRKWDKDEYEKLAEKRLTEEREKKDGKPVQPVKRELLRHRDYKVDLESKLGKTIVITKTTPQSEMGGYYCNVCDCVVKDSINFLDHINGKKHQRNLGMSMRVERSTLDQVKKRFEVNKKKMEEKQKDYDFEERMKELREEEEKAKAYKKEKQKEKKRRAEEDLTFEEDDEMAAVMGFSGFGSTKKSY
Chain of ZFP91 (Q96JP5 whole entry, looked up): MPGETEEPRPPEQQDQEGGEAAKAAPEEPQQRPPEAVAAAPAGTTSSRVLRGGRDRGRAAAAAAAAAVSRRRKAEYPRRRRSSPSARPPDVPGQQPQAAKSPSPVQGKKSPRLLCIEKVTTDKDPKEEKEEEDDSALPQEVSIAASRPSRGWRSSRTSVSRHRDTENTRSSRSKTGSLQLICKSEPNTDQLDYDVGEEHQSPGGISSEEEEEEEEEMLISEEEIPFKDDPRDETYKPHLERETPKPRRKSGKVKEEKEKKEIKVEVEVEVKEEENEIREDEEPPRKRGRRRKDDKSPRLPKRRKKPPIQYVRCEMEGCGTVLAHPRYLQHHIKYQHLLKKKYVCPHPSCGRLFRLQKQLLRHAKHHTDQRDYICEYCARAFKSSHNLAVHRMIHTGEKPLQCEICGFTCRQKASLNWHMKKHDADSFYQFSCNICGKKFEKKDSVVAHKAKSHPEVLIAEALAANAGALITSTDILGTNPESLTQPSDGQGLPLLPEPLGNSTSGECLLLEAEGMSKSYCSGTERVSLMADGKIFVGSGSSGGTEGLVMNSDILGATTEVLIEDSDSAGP
Chain of ZNF609 (O15014 whole entry, looked up): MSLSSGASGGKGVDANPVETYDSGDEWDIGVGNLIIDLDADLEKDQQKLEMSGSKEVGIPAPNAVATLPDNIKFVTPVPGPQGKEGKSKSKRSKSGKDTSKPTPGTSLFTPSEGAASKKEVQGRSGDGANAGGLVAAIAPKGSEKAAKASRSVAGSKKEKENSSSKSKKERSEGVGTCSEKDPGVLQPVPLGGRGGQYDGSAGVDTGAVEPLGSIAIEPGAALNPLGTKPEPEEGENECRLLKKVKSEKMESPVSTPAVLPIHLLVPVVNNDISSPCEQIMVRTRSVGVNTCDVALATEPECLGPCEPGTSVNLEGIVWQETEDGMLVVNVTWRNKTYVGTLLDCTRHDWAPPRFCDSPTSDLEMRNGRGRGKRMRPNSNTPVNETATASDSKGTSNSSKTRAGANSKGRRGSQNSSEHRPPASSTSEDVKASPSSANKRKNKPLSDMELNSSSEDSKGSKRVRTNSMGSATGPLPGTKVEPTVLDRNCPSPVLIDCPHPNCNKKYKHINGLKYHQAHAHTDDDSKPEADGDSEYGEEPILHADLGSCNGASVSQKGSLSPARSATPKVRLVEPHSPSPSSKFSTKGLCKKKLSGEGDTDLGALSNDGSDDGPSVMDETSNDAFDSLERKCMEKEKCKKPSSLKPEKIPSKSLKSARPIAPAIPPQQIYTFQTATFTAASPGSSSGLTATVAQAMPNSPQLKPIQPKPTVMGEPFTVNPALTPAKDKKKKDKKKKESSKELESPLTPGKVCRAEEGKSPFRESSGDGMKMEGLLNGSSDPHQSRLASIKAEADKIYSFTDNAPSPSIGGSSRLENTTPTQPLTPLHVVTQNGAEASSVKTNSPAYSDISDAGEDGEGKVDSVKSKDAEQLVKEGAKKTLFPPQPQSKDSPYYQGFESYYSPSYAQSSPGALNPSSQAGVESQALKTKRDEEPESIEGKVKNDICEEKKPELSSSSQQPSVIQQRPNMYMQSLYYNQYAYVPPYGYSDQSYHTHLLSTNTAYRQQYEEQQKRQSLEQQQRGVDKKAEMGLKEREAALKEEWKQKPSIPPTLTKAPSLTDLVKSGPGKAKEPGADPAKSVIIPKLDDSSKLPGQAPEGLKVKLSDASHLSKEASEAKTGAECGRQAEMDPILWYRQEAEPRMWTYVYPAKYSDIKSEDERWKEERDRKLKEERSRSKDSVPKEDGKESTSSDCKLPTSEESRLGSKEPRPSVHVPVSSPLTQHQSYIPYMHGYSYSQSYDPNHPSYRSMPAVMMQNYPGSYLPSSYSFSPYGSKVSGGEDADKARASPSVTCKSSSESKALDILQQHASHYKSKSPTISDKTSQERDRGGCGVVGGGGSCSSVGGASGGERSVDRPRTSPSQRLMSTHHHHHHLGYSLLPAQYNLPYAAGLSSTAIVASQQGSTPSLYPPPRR
Chain of ZNF580 (Q9UK33 whole entry, looked up): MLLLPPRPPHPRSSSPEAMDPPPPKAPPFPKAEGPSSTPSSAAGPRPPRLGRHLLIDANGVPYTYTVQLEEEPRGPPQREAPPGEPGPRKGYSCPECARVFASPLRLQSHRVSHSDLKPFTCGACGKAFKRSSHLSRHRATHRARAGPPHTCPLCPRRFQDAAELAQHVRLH

SMILES | log2 fold change [1] | log2 fold change [2] | log2 fold change [3] | log2 fold change [4] | log2 fold change [5] | log2 fold change [6] | log2 fold change [7] | log2 fold change [8] | log2 fold change [9] | log2 fold change [10] | log2 fold change [11] | log2 fold change [12] | log2 fold change [13] | log2 fold change [14] | log2 fold change [15] | log2 fold change [16] | log2 fold change [17] | log2 fold change [18] | log2 fold change [19] | log2 fold change [20]
NC(=O)c1ccc2nc(-c3ccc(Oc4ccc(Cl)cc4)cc3)[nH]c2c1 | 0.029 | -0.311 | -0.013 | 0.003 | 0.017 | 0.055 | 0.019 | -0.135 | -0.02 | 0.039 | 0.015 | 0.248 | -0.104 | -0.014 | 0.042 | 0.029 | 0.007 | -0.015 |  | 
CC[C@@H]1C(=O)N(C)c2cnc(Nc3ccc(C(=O)N[C@H]4CC[C@H](N5CCN(CC6CC6)CC5)CC4)cc3OC)nc2N1C(C)C [volasertib] | 0.001 | 0.009 | 0.215 | 0.09 | 0.016 | -0.088 | 0.036 | -0.118 | -0.077 | -0.289 (active) | -0.007 | 0.084 | -0.017 |  | 0.098 | -0.328 | 0.138 | 0.1 | 0.007 | 0.025
O=C1NC(=O)/C(=C\c2ccc3nccnc3c2)S1 | -0.177 | 0.031 | -0.017 | 0.007 | 0.051 | 0.021 | -0.015 | 0.005 | 0.079 | 0.045 | 0.007 | 0.065 | -0.108 |  | -0.07 | -0.006 | -0.004 | 0.051 | 0.017 | 
Cn1c2cc(S(C)=O)sc2c2cnn(Cc3cccc(N)c3)c(=O)c21 (configuration not stated) | 0.098 | 0.019 | 0.022 | -0.003 | 0.099 | -0.031 | -0.034 | -0.014 | -0.023 | -0.003 | 0.237 | 0.34 | 0.084 |  | 0.008 | 0.021 | -0.061 | -0.006 |  | 0.259
C[C@H](Nc1ncnc2nc[nH]c12)c1cc2cccc(Cl)c2c(=O)n1-c1ccccc1 [duvelisib] | 0.05 | -0.154 | -0.063 | 0.032 | -0.038 | 0.046 | 0.014 | -0.096 | 0.021 | -0.146 | 0.108 | 0.038 | -0.107 |  | -0.031 | 0.073 | 0.065 | -0.02 |  | -0.078
O=C(Nc1cccc(Nc2ncc(Br)c(NCCc3cnc[nH]3)n2)c1)N1CCCC1 | -0.106 | -0.015 | 0.01 | -0.058 | 0.004 | -0.047 | 0.017 | -0.136 | -0.042 | -0.058 | 0.01 | 0.001 | 0.034 |  | -0.377 (active) | -0.035 | 0.022 | -0.007 | 0.072 | 0.062
Cc1nc(Nc2ncc(C(=O)Nc3c(C)cccc3Cl)s2)cc(N2CCN(CCO)CC2)n1 [dasatinib] | -0.226 | -0.033 | 0.082 | 0.03 | 0.009 | 0.04 | 0.042 | -0.045 | 0.047 | -0.007 | -0.136 | -0.074 | 0.019 |  | -0.148 | 0 | 0.012 | 0.078 |  | -0.085
CC(C)c1cnn2c(NCc3ccccc3)cc(NCCCCCCN)nc12 | -0.187 | -0.072 | 0.072 | 0.075 | 0.007 | 0.146 | 0.138 | 0.09 | 0.04 | -0.158 | -0.034 | 0.149 | -0.3 | 0.321 | 0.054 | -0.042 | -0.011 | 0.014 |  | 
C[C@@H](Oc1cc(-c2cnn(C3CCNCC3)c2)cnc1N)c1c(Cl)ccc(F)c1Cl [crizotinib] | -0.141 | 0.084 | -0.085 | -0.041 | 0 | 0.107 | 0.098 | -0.017 | 0.04 | -0.06 | -0.121 | -0.124 | -0.181 |  | 0.112 | -0.113 | -0.029 | 0.014 |  | 0.164
Cc1ccc(NC(=O)c2cccc(N(C)C)c2)cc1NC(=O)c1ccc(O)cc1 | 0.071 | -0.059 | 0.034 | 0.026 | 0.036 | 0.094 | 0 | 0.051 | 0.056 | 0.023 | 0.006 | 0.143 | -0.097 |  | -0.183 | 0.162 | -0.036 | -0.012 | 0.012 | 
Cc1ccc(NC(=O)c2ccc(CN3CC[C@H](N(C)C)C3)c(C(F)(F)F)c2)cc1Nc1nccc(-c2cncnc2)n1 [bafetinib] | -0.017 | -0.055 | -0.022 | -0.013 | 0.191 | -0.022 | -0.053 | -0.028 | -0.061 | -0.089 | -0.057 | -0.452 | 0.246 |  | 0.107 | -0.233 | 0.021 | -0.014 | -0.098 | 
C#Cc1cccc(Nc2ncnc3cc(OCCOC)c(OCCOC)cc23)c1 [erlotinib] | 0.101 | 0.086 | -0.028 | 0.024 | -0.004 | -0.022 | -0.017 | 0.14 | 0.042 | 0.021 | 0.001 | -0.098 | 0.097 | -0.048 | -0.056 | 0.03 | 0.056 | 0.005 |  | 
Cc1cc(Nc2cc(N3CCN(C)CC3)nc(Sc3ccc(NC(=O)C4CC4)cc3)n2)n[nH]1 [tozasertib] | 0.022 | 0.008 | -0.076 | -0.084 | 0.01 | 0.009 | -0.039 | -0.043 | -0.033 | 0.057 | -0.07 | -0.116 | 0.202 |  | 0.041 | 0.078 | -0.064 | -0.029 | 0.049 | -0.138
CCn1c(C(=O)N(C2CC2)C2CC2)cc2c3c(ncn3C)c(Nc3cc(C)n(C)n3)nc21 | -0.041 | 0.045 | 0.063 | 0.046 | -0.028 | 0.042 | 0.022 | -0.079 | -0.029 | 0.075 | -0.034 | 0.004 | -0.188 | 0.128 | 0.002 | 0.007 | 0.005 | 0.014 |  | 
Cc1cccc(CC(=O)N2CCc3c2ccc(-c2cn(C)c4ncnc(N)c24)c3F)n1 |  | 0.369 | -0.032 | -0.014 | -0.037 | -0.041 | -0.037 | -0.036 | -0.121 | 0.027 | 0.008 | 0 | 0.045 |  | -0.101 | -0.22 | -0.019 | -0.065 |  | -0.045

— the supplement of paper PMC10849652
